Measurements from the supplement of paper PMC10849652.
Of roughly 7,900 targets only a part is listed; those with a hit were picked by preference. About 0.6% of all pairs of compound and target were hits.

compound: Cc1cc(Nc2cc(CN3CCOCC3)c3nc(C)c(Cc4ccc(Cl)cc4F)n3n2)n[nH]1 [gandotinib]; assay: log2 fold change, soluble protein after heating vs DMSO (PISA); higher = thermal stabilisation; K562 cells, 10 uM, 30 min; active = over 0.2 and 3.5 SD of the protein, either way, in both replicates (recomputed)
Summary of the method: (§1)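 K562 cells at 2×10^6 cells/mL were treated for 30 min with 10 μM compound, and aliquots were heated for 3 min over 48°C-58°C before pooling. Extraction used PBS with 0.5% NP-40 at 4°C, and soluble protein was the supernatant after 21,000xg for 90 min, measured by TMTpro 16plex LC-MS/MS with channel sums equalised. Thermal stability values, relative to control samples and from duplicates, are log2 fold changes.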

UniProt Q9BQI3, sequence (Q9BQI3 whole entry, looked up): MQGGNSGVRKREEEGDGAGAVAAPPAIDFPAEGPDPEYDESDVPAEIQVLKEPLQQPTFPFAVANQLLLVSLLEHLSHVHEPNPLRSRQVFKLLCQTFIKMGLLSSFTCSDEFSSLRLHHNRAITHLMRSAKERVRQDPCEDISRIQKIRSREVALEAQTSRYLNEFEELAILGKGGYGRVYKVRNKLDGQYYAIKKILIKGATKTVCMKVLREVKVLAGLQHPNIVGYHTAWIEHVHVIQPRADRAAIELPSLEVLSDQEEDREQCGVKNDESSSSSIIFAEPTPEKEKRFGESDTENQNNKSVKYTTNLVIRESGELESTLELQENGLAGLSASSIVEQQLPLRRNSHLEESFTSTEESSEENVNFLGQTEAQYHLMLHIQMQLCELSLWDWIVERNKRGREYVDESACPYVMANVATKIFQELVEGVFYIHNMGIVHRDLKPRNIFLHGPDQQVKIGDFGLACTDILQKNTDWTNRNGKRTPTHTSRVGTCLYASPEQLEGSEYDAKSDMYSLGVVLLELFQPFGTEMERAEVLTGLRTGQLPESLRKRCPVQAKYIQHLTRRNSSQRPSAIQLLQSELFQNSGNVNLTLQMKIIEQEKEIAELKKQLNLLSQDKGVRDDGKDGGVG
UniProt Q8NBI2, sequence (Q8NBI2 whole entry, looked up): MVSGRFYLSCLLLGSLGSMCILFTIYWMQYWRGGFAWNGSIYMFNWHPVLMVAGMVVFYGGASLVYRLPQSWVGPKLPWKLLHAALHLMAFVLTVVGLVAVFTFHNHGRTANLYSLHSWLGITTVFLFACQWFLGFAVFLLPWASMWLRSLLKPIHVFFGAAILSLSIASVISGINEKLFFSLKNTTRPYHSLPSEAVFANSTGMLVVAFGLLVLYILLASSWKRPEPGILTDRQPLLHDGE
UniProt Q01780, sequence (Q01780 whole entry, looked up): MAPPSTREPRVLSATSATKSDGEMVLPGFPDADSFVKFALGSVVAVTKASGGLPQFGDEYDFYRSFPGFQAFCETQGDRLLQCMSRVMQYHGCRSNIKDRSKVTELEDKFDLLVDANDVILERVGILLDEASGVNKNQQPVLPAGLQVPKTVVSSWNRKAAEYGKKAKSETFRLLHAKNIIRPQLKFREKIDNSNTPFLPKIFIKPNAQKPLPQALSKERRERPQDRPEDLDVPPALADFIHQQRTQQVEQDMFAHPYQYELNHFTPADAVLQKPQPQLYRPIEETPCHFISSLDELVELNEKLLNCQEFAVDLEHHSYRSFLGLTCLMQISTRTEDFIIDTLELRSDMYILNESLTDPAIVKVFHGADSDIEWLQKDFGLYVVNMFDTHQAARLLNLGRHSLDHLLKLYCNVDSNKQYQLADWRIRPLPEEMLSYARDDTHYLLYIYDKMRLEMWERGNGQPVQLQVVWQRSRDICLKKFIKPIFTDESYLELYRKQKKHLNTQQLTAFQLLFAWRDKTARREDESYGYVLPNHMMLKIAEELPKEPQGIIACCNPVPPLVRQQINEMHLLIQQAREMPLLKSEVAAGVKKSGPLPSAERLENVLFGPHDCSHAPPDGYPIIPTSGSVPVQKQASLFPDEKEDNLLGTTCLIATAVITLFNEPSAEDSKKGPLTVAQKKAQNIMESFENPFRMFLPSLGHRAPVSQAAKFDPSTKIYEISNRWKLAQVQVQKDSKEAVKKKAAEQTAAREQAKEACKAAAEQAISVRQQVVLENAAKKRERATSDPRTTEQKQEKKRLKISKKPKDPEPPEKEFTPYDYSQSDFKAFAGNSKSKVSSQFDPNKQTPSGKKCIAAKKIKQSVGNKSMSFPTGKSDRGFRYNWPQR
UniProt Q96CS3, sequence (Q96CS3 whole entry, looked up): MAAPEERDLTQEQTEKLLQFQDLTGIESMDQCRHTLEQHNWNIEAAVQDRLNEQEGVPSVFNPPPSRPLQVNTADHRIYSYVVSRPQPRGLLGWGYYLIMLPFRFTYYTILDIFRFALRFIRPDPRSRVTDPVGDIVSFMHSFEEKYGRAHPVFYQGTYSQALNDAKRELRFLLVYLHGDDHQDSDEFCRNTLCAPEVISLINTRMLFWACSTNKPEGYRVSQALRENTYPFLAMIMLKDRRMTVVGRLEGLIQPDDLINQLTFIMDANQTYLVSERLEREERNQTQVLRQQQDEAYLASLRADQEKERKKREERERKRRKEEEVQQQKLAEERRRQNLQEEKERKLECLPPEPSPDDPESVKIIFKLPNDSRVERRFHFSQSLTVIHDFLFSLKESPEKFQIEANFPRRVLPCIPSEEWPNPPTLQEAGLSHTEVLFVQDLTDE
UniProt Q9NZN4, sequence (Q9NZN4 whole entry, looked up): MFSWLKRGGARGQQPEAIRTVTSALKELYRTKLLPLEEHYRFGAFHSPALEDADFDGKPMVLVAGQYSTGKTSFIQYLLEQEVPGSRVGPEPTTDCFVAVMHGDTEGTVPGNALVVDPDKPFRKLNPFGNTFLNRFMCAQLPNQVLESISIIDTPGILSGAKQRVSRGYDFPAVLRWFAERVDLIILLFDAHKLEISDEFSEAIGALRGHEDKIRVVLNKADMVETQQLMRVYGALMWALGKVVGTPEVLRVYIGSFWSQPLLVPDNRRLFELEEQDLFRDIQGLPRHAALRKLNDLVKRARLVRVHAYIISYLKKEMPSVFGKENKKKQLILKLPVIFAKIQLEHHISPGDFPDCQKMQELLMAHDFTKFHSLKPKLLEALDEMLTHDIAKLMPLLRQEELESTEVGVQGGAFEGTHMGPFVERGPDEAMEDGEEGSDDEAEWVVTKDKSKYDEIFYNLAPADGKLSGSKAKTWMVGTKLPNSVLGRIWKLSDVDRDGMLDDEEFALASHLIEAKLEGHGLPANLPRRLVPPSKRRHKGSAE
UniProt P11182, sequence (P11182 whole entry, looked up): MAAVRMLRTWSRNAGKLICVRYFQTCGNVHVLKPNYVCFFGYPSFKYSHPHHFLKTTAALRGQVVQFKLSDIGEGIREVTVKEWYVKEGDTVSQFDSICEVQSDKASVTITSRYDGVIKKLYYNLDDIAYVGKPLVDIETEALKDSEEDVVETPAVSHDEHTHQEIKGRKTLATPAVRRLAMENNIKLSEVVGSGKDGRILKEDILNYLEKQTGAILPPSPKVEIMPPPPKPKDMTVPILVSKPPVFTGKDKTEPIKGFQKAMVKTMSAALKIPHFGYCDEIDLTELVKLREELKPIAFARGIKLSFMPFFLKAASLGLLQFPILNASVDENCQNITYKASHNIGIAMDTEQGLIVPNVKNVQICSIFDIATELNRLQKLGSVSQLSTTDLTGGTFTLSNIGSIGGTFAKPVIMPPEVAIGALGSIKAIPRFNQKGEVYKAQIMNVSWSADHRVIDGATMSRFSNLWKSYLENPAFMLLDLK
UniProt Q9UER7, sequence (Q9UER7 whole entry, looked up): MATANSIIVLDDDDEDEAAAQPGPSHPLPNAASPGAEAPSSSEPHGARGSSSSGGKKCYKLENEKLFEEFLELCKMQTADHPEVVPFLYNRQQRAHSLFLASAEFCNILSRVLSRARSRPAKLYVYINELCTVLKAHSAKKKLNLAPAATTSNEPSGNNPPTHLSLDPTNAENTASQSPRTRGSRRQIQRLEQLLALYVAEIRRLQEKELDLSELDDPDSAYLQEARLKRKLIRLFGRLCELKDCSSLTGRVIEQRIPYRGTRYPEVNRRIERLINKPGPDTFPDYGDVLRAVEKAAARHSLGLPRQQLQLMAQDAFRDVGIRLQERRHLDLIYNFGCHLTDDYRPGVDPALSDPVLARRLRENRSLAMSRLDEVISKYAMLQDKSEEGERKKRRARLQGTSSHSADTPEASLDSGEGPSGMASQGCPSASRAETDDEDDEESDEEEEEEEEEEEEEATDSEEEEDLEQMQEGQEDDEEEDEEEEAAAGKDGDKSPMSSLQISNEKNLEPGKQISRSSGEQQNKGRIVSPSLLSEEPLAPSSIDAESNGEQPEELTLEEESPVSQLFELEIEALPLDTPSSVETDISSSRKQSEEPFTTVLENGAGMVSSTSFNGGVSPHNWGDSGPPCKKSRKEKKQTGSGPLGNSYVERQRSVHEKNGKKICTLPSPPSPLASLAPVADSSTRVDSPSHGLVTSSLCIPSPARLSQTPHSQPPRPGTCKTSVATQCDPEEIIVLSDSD
UniProt Q6UX07, sequence (Q6UX07 whole entry, looked up): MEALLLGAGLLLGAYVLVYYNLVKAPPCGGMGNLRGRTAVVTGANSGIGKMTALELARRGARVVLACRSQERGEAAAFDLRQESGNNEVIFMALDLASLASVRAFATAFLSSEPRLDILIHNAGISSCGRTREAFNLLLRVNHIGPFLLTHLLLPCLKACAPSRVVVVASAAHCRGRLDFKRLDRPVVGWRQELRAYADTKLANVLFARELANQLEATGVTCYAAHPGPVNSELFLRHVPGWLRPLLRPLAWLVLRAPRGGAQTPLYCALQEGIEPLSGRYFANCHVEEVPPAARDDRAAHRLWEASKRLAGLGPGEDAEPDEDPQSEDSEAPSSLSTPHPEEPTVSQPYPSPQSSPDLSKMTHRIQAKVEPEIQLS
UniProt Q9BPY3, sequence (Q9BPY3 whole entry, looked up): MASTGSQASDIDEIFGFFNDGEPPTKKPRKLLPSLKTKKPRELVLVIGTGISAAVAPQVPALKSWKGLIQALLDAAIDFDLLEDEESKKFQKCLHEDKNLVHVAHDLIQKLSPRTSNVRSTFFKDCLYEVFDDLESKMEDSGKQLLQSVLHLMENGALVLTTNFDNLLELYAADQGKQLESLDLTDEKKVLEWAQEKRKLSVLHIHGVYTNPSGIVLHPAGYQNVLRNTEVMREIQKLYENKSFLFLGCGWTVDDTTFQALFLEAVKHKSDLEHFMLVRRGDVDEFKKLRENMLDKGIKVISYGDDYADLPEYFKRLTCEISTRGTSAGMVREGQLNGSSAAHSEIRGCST
UniProt Q8N8J7, sequence (Q8N8J7 whole entry, looked up): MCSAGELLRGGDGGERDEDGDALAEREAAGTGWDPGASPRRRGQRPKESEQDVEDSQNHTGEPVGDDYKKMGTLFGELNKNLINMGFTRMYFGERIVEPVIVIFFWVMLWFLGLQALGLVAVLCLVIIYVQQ

log2 fold change, inactive:
DBT (UniProt P11182) 0.005, FAM241A (UniProt Q8N8J7) -0.077, CYB561A3 isoform 2 (UniProt Q8NBI2) -0.103, FAM117A (UniProt Q9C073) -0.053, EHD2 (UniProt Q9NZN4) -0.028, DAXX (UniProt Q9UER7) 0.313, DHRS13 (UniProt Q6UX07) 0.064, CTNNB1 (UniProt P35222) 0.336, DOCK8 (UniProt Q8NF50) 0.146, EIF2AK1 (UniProt Q9BQI3) 0.137, FAF2 (UniProt Q96CS3) 0.022, EXOSC10 (UniProt Q01780) 0.527, DNAH5 (UniProt Q8TE73) 0.013, FAM118B (UniProt Q9BPY3) -0.101, ELAC1 (UniProt Q9H777) -0.021

compound: Cc1cc(Nc2cc(N3CCN(C)CC3)nc(Sc3ccc(NC(=O)C4CC4)cc3)n2)n[nH]1 [tozasertib]; assay: as above
Summary of the method: as §1

log2 fold change, inactive:
DYNC1I2 isoform 2 (UniProt Q13409) 0.044, EZH2 isoform 2 (UniProt Q15910) -0.12, EHBP1L1 (UniProt Q8N3D4) 0.067, DDX5 (UniProt P17844) 0.012, FAM177A1 isoform 2 (UniProt Q8N128) -0.072, EXOC4 (UniProt Q96A65) 0.041, E2F4 (UniProt Q16254) 0.086, DNAH10 (UniProt Q8IVF4) -0.146, DSN1 (UniProt Q9H410) 0.026, CWF19L2 (UniProt Q2TBE0) -0.016, DDOST (UniProt P39656) 0.022, CTSS (UniProt P25774) -0.114, DUS3L (UniProt Q96G46) 0.043, EFL1 (UniProt Q7Z2Z2) -0.009, EEF1A1 (UniProt P68104) -0.139, FAM207A (UniProt Q9NSI2) 0.053, DPP8 (UniProt Q6V1X1) -0.027, DDX27 (UniProt Q96GQ7) -0.12, DBT (UniProt P11182) 0.038, FAM241A (UniProt Q8N8J7) -0.027, CYB561A3 isoform 2 (UniProt Q8NBI2) -0.126, FAM193B (UniProt Q96PV7) 0.062, FAM117A (UniProt Q9C073) -0.12, EHD2 (UniProt Q9NZN4) -0.003, DAXX (UniProt Q9UER7) -0.167, DHRS13 (UniProt Q6UX07) 0.104, CTNNB1 (UniProt P35222) 0.03, DOCK8 (UniProt Q8NF50) -0.119, EIF4G3 isoform 3 (UniProt O43432) -0.013, DCP2 (UniProt Q8IU60) 0.219, EIF2AK1 (UniProt Q9BQI3) -0.028, FAF2 (UniProt Q96CS3) 0.016, ELF1 (UniProt P32519) 0.008, DNAJC24 (UniProt Q6P3W2) 0.05, EXOSC10 (UniProt Q01780) -0.118, DNAH5 (UniProt Q8TE73) 0.082, FAM118B (UniProt Q9BPY3) 0.019, EIF4E2 (UniProt O60573) 0.044
